From the supplement of paper PMC10681739

Each sequence was assayed against T1, ETS1 (UniProt P14921) (assay: ETS1 binding intensity (PBM fluorescence), ETS1 alone (arbitrary fluorescence units); higher = stronger binding). Conditions: ETS1 concentration 1 nM; RUNX1 concentration 0 nM.
T1 sequence: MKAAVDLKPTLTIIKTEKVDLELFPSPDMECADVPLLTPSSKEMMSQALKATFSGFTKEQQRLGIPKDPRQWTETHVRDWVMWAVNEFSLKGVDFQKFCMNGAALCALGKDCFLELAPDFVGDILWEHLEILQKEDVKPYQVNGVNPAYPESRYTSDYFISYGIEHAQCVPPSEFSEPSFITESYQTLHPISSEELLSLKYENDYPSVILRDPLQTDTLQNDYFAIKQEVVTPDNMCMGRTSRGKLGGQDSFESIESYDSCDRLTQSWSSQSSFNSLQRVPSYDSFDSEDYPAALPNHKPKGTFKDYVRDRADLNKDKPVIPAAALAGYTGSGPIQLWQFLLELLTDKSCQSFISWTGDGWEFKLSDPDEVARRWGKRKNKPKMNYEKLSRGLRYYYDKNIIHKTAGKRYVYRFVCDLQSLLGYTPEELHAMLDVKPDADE
Description: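 Cooperative genomic-context PBM: 36-bp genomic probes with neighbouring ETS1 and RUNX1 sites, double-stranded on Agilent 4x180k arrays. Full-length recombinant human ETS1 (1 nM) was incubated alone or with RUNX1 (25 nM) and detected with anti-ETS1 antibody plus Alexa488 secondary. Value is the median fluorescence intensity over 4 replicate spots; the ETS1+RUNX1 data were normalised to the ETS1-only data using probes without RUNX1 sites. The 36-bp variable region sits on the array probe with constant linker/primer flanks that are not printed.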

Row | Sequence | ETS1 binding intensity
1 | GCAACAGGAAGGACCAAGTCCCCTCCCGCAATTTTA | 627
2 | GAGGGGAGGATGTCTGAGCTTTTAATTGTGGTTTCA | 370
3 | GCAGAAGAGGAAATGGTTTGCCTGTGCGGTGGGGGA | 1370
4 | ACTGGCTTCACTTCCTCCGCGGTTCCTCGGAGCCGC | 497
5 | GAAATGAAGGCCGGATGTCAGTAACCACAAACGAGC | 7620
6 | GAAAGACAGGATGTGGGATAGATCTCAACCACCTTT | 2590
7 | GCCGGTGAGGGCGGAAGTGGTAAGACTGACGTGTCC | 6840
8 | GGACTCTGGCAGGAAGCTGTTTGTGGTTGTCACACC | 3140
9 | GTGAATGAGGGGGAAGGAAGTGGTTTGGAAAAATAC | 1890
10 | CTACAGGAAGTTCGAACTGGGCGGAGCCCACCGCAG | 1320
11 | CTAAACCGGAAGCCGCCCCTCTGACCGCTCTAAAAC | 5350
12 | CGGCAGGCAAGCAGGAAACCGCGAGTGGAGAAAGGG | 1960
13 | AGCTCTGCCAGGAAGTGAGAACCACAGGCCTCCCCT | 1570
14 | TAGGCTGAAGACTTCCGCCCCGCAGAGGACTTGCCT | 1040
15 | AAATCACATACCCGGAAACCACATGCACAGAAGTGG | 1480
16 | GCGGGAAAAGGGAAGTTTGCGGGAGGTCAAATCCAC | 563
17 | TGGCTGTGTCCCGGAAGTGGTCATAAGCTGGGTCCC | 8520
18 | TACGTCACTTCCGGGCCGCCGTCCTGCGGGCAAGGG | 2570
19 | GTGCTGAGCAGCTTCCCGTCTGCGGTGAAGACAGCC | 396
20 | CACCTCACAGCCCGGATACAAACCGCCTACCCGCCC | 780

Row | Sequence | ETS1 binding intensity
21 | GCTTCTTCAGCCACATCCTGACCACAGCCCAGATTC | 496
22 | ATAGAAACTACAGGAAATACTGTGGTCAGGTTTTGA | 2770
23 | TTGGTGGCTTCCTGCCCAGGAGACCACACCCAGCTT | 540
24 | GTGCCGGCGGCCGGATGTGGGCGGGGCCACGGGGAG | 8590
25 | GCGAAAAACGCGGAAATGCGGTGGCGGCGGCCCGCT | 885
26 | AGCCACATCCTGGACAAAAGCTGTGGTCTAGTAACC | 430
27 | GATACAGTGCTCAGGAAACCACATGAAACCAGAGTA | 451
28 | TAAGGATGTGTGGCTTCCAGATCAAAAACCGCAAAA | 516
29 | GCCGCGCGGAAGCCTCCGCCCTGTGGTTTTGGAGCC | 368
30 | TACGGGAACTTCCTTTTCTTGTGGTGTGGCCGGGTC | 571
31 | CAGTTTGCCCCGGATGTTGACCGCCTTGAAGTCGTA | 4170
32 | AGAACCACTTCCTCTCAGTAAACCACAGAGACTGTA | 592
33 | GCAAACGGAAGAGAGGAACGAAGGCCGCAGAGCTTG | 486
34 | TGAAACCCAGCAGGATGTGGGTTAACGGCAGGGGAG | 2590
35 | TAACTTGAACTTCCTTTTGACCACCTGTACGGTATA | 497
36 | CCGCTGAGAACAGGATGTGGGTGTCAGGAGGTGAAG | 4850
37 | GGGGCTCCGCAGGAAGTAGGGCTCCCACAACTTTGC | 2970
38 | GCATTTCTCAGAAAAGGAAGCGGTTGTGCCGGGAGG | 1530
39 | AGCGGATTCCGGACATAACAATCTACAGCGGTCTTA | 444
40 | CGGGGACCACTGTCAGGATGTGGTCACTGGAGTCAC | 907
